An excerpt weighted towards active compounds, which were near 2.3% of everything screened.
TDP43 rescue – inhibitors of TDP-43 toxicity in yeast | Potency, µM (highest dose often 46.1 µM), inactives show at the highest dose growth rescue (activation), actives largely listed as activators | TDP-43 expressing yeast growth rescue, BacTiter-Glo, 24 h | actives 1.8% (n = 410,000) | AID 652104; also: potency is read from the fitted curve at half-maximal effect; % of control where 0% means no effect; nearly all actives have a fitted effect of over 50% in size
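Growth rescue of TDP-43-toxic yeast measured as ATP luminescence (BacTiter-Glo). Cells grown to mid-log in raffinose, induced in galactose at OD600=0.02, exposed to compound 24 hr at 30 deg C.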
Abeta rescue – A-beta toxicity reversal in yeast; actives 0.063% (n = 410,000); Potency, µM (doses to about 46.1 µM), hits mostly activators; yeast expressing A-beta42, growth rescue, OD600, 48 h; response scale: 0% DMSO, 100% iron-clioquinol control; also: potency is read from the fitted curve at half-maximal effect; nearly all actives have a fitted effect of over 55% in size
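Growth rescue measured by 600 nm absorbance after 48 h yeast culture at 30 C with compound. Values normalized between DMSO and an equimolar ferric chloride plus clioquinol control.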
FUS suppressor – FUS proteinopathy suppression in yeast | S. cerevisiae FUS-expressing, growth rescue, OD600, 24 h | Potency, µM (doses to about 76.6 µM), usual class: activators | actives 0.24% (n = 390,000);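 also: potency is read from the fitted curve at half-maximal effect; plate controls were DMSO vehicle for no effect and reference control for full effect; nearly all actives have a fitted effect of over 55% in size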
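Steps: raffinose overnight preculture; dilution to OD 0.005 in 2% galactose minimal medium; compound addition (concentration series); 24hr at 30C, 99% humidity; absorbance read at 600 nm.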
Akt phos inh – blocks phosphorylation of Akt; Neuro2A IGF-stimulated pAkt S473 HTRF, 20 min; stronger effect = lower value; activity change, % for hits at 50 µM; actives 0.32% (n = 360,000); AID 651550; in the data active = activity change below about -80%; inconclusive = mostly about -51% to -80%; also: % is scaled to controls: 0 for no effect and ±100 for the full control effect
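Neuro2A cells (4,500/well, DMEM with 0.5% FBS) were treated with compound at a single 50 µM final concentration, stimulated with 6 nM IGF for 20 min at 37 °C, and lysed. Phospho-Akt Ser473 was read by HTRF as 665/615 ratio ×10^4.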
aSyn rescue – inhibitors of alpha-synuclein toxicity in yeast. Yeast expressing alpha-synuclein, growth rescue, BacTiter-Glo, 24 h. Potency, µM (top dose mostly 46.1 µM), inactives show at the highest dose growth rescue (activation), usual class: activators. actives 0.14% (n = 370,000); also: potency is read from the fitted curve at half-maximal effect; % of control where 0% means no effect; nearly all actives have a fitted effect of over 65% in size
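Rescue of yeast growth: cells expressing toxic alpha-synuclein, induced in galactose at OD600 0.02, incubated with compound 24 h at 30 C. ATP luminescence quantified growth; inhibitors of toxicity appear as activators.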
Numbers without * were called inactive; i = inactive; u = inconclusive; x = no result shown; ! = not active in a repeat. Unless noted, calls follow the shape of the dose curve; as a rule, active = well fitted curve in the direction sought with a large enough effect; inconclusive = small, poorly fitted or top-dose-only effect, or another doubt; inactive = no such curve, though single readings can be large; an effect the other way counts as inactive or inconclusive.

SMILES | TDP43 rescue | Abeta rescue | FUS suppressor | Akt phos inh | aSyn rescue
Cc1ccc(C(=O)NC(C#N)=C(Cl)Cl)cc1 | 11.2µM* | i | i | i | 6.0%
COc1cc(/C=N/Nc2nc(Nc3ccccc3)nc(N3CCOCC3)n2)ccc1OC(=O)c1ccco1 | 20µM* | i | u | i | 14.0%
NC(=S)Nc1cccc2cc3ccccc3cc12 | u | i | i | i | -24.4%
CCOc1ccc(-c2nn(-c3ccccc3)cc2C2NC(=O)NC(C)=C2C(=O)OC(C)C)cc1 (configuration not stated) | -1.4% | i | u | x | 14.5%
Cc1oc2ccc(O)c(CN3CCN(Cc4ccccc4)CC3)c2c1C(=O)Nc1cccc(Cl)c1C | -7.0% | i | i | x | x
CC(C)CC1C(=O)N(Cc2cn(CCC3OCCCO3)nn2)CCS(=O)(=O)N1Cc1ccc(-c2ccccc2)cc1 (configuration not stated) | -15.0% | i | u | i | -3.3%
CC(C)OC(=O)NCCOC(=O)Nc1ccc(Cl)c(Cl)c1 | 11.2µM* | i | i | i | 9.3%
CCc1ccc(Nc2nc(N)nc(CSc3nc4ccccc4s3)n2)cc1 | 25.1µM*! | u | i | i | 0.9%
CC1=C(c2ccc(C(C)C)cc2)S(=O)(=O)N=C1N1CCC(C(=O)NCCc2ccco2)CC1 | 24.0% | i | i | x | x
CN(CC(=O)Nc1cccc(F)c1)C(=O)/C=C/c1ccc(Br)s1 | -17.7% | i | i | i | 0.1%
COc1ccc(/C=C2/C(=O)ON=C2C)cc1Br | -43.7% | i | i | i | -12.6%
COc1cc(S(=O)(=O)NCc2ccc3c(c2)OCO3)ccc1Cl | 12.6µM* | i | i | i | -9.9%
O=C1C(Cl)=C(Nc2ccccc2O)C(=O)N1c1ccccc1 | 35.5µM* | i | i | i | -0.6%
CC(C)(C)c1ccc(C(=O)NCC(c2cccnc2)N2CCc3ccccc3C2)cc1 (configuration not stated) | 22.4µM* | i | i | x | x
COc1ccccc1CNC(=O)CSc1ccc(-c2sc(-c3ccccc3)nc2C)nn1 | u | i | i | x | x
COc1ccc(-c2nc3ccccc3n3c(-c4ccccc4)c4c(=O)n(C)c(=O)n(C)c4c23)cc1 | 0.0% | i | i | x | x
O=S(=O)(NCCc1csc(-c2ccc(F)cc2)n1)c1ccc(F)cc1F | 2.82µM* | u | i | x | x
CCCOc1ccc(C2(C(=O)O)CCCC2)cc1 | 12.6µM* | i | i | i | 12.9%
CCOC(=O)[C@H]1[C@H]2COc3ccc(Br)cc3[C@@H]2N2C(=O)c3ccc(F)cc3NC(=O)[C@@]12C | 4.2% | i | i | i | -9.6%
O=[N+]([O-])c1cn(Cc2ccc(Cl)cc2)cn1 | 11.5% | u | i | i | 6.5%
Cc1nc(Nc2ccc3c(c2)OCCO3)c2c(C)c(C)sc2n1 | 11.2µM* | i | u | i | 13.4%
Cc1ccc(NC(=S)c2ccncc2)cc1 | 19.4% | x | i | i | 2.0%
CCc1cc(/C(Cc2csc(C)n2)=N/O)c(O)cc1O | 1.9% | i | i | -103.8%* | -10.4%
CCc1ccc2oc(C(=O)N3CCN(c4ccccc4OC)CC3)cc(=O)c2c1 | 20µM* | i | i | i | 14.4%
Cc1cccc(NC(=O)c2nc(S(C)(=O)=O)ncc2Cl)c1 | 20µM* | i | i | x | x
CCOC(=O)C1CCCN(C(=S)Nc2ccc(Nc3ccccc3)cc2)C1 (configuration not stated) | 22.4µM* | u | u | i | u
COc1ccccc1CNC(=O)CCc1c(C)c2cc3c(C)coc3cc2oc1=O | 4.4% | i | i | x | x
CCCCc1nn2c(=O)cc(COC(=O)c3ccc(NC(=O)C4CCCCC4)cc3)nc2s1 | 8.4% | i | i | x | x
COc1ccc(-c2ccc(C(=O)NCC(C)C)c3occc23)c(C)c1 | 25.1µM* | i | i | i | 1.8%
COc1ccc(C(C)(O)c2nc(-c3ccc(F)c(Cl)c3)cs2)cc1 (configuration not stated) | 17.8µM* | u | i | i | -11.5%

Screens as filed in PubChem.
